Experimental data as given in PubChem BioAssay (EPA / NIEHS).
Active and inactive are the calls of the source. The calls were made as follows: active = hit-call score of the fitted dose curve at least 0.9, where 1 is the maximum; inactive = score below 0.9.

Read-out: Collagen III, COL3A1 (gene 1281)
Experiment: BSK_MyoF_CollagenIII: BioMAP Diversity Plus: MyoF Assay for Collagen III Biomarker Activity (AID 2284239)
Details: primary human lung fibroblasts
Outline: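 Primary human lung fibroblasts (BioMAP MyoF system) exposed 24 h. Collagen III measured by ELISA; positive-direction fit relative to DMSO.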

Row | SMILES | outcome
1 | CC(C)CC(=O)CC(C)CC(C)C (stereo unspecified) | inactive
2 | CN(C)CCC(c1ccc(Cl)cc1)c1ccccn1 (stereo unspecified) | inactive

Read-out: Interleukin 2 (IL2), IL2 (gene 3558)
Experiment: BSK_BT_xIL2: BioMAP Diversity Plus: BT Assay for Interleukin 2 (IL2) Biomarker Activity (AID 2284245)
Details: primary human B cells with PBMC
Outline: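 B cell + PBMC co-culture (human primary), compound added, 24 h incubation; secreted IL-2 measured multiplexed on Luminex xMAP; gain-of-signal fit vs DMSO.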

Row | SMILES | outcome
3 | CCCCCCCCCCC1CO1 (stereo unspecified) | inactive
4 | Cc1cccnc1 | inactive
5 | CC(C)CC(=O)CC(C)CC(C)C (stereo unspecified) | inactive
6 | CN(C)CCC(c1ccc(Cl)cc1)c1ccccn1 (stereo unspecified) | inactive

Read-out: Basic fibroblast growth factor (bFGF), FGF2 (gene 2247)
Experiment: BSK_MyoF_bFGF: BioMAP Diversity Plus: MyoF Assay for Basic fibroblast growth factor (bFGF) Biomarker Activity (AID 2284246)
Details: primary human lung fibroblasts
Outline: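 ELISA-measured bFGF level serves as the read-out, taken 24 h after chemical dosing of human lung fibroblasts. Values represent signal gain over the DMSO negative control.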

Row | SMILES | AC50 | outcome
7 | CCCCCCCCCCC1CO1 (stereo unspecified) | 31.1 µM (active) | 
8 | Cc1cccnc1 |  | inactive
9 | CC(C)CC(=O)CC(C)CC(C)C (stereo unspecified) |  | inactive
10 | CN(C)CCC(c1ccc(Cl)cc1)c1ccccn1 (stereo unspecified) |  | inactive

Read-out: Collagen IV, COL4A1 (gene 1282)
Experiment: BSK_MyoF_CollagenIV: BioMAP Diversity Plus: MyoF Assay for Collagen IV Biomarker Activity (AID 2284247)
Details: primary human lung fibroblasts
Outline: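 Steps: dose human lung fibroblasts; culture 24 h; quantify Collagen IV by ELISA; fit increase versus DMSO control. Parallel SRB total-protein staining (0.1% SRB after 10% TCA fixation, 560 nm) tracks overt cytotoxicity.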

Row | SMILES | outcome
11 | CCCCCCCCCCC1CO1 (stereo unspecified) | inactive
12 | Cc1cccnc1 | inactive
13 | CC(C)CC(=O)CC(C)CC(C)C (stereo unspecified) | inactive
14 | CN(C)CCC(c1ccc(Cl)cc1)c1ccccn1 (stereo unspecified) | inactive

Read-out: Plasminogen activator inhibitor-1 (PAI1), SERPINE1 (gene 5054)
Experiment: BSK_MyoF_PAI1: BioMAP Diversity Plus: MyoF Assay for Plasminogen activator inhibitor-1 (PAI1) Biomarker Activity (AID 2284256);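 as to outcome: PAI-1 read 24 h after compound addition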
Details: primary human lung fibroblasts
Outline: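 Primary human lung fibroblasts treated with chemical for 24 h; PAI-1 levels quantified by ELISA relative to DMSO. Cytotoxicity was assessed in parallel cultures by SRB total-protein staining (0.1% SRB after 10% TCA fixation, 560 nm).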

Row | SMILES | AC50 | outcome
15 | CCCCCCCCCCC1CO1 (stereo unspecified) | 29 µM (active) | 
16 | Cc1cccnc1 |  | inactive
17 | CC(C)CC(=O)CC(C)CC(C)C (stereo unspecified) |  | inactive
18 | CN(C)CCC(c1ccc(Cl)cc1)c1ccccn1 (stereo unspecified) |  | inactive

Read-out: Interleukin-8 (IL8), CXCL8 (gene 3576)
Experiment: BSK_MyoF_IL8: BioMAP Diversity Plus: MyoF Assay for Interleukin-8 (IL8) Biomarker Activity (AID 2284261)
Details: primary human lung fibroblasts
Outline: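 Human lung fibroblast (MyoF system) cultures dosed for 24 h, then IL-8 measured by ELISA. Response taken relative to DMSO; parallel SRB total-protein staining for cytotoxicity.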

Row | SMILES | outcome
19 | CCCCCCCCCCC1CO1 (stereo unspecified) | inactive
20 | Cc1cccnc1 | inactive
21 | CC(C)CC(=O)CC(C)CC(C)C (stereo unspecified) | inactive
22 | CN(C)CCC(c1ccc(Cl)cc1)c1ccccn1 (stereo unspecified) | inactive

Read-out: Decorin, DCN (gene 1634)
Experiment: BSK_MyoF_Decorin: BioMAP Diversity Plus: MyoF Assay for Decorin Biomarker Activity (AID 2284265)
Details: primary human lung fibroblasts
Outline: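 Human lung fibroblast cultures were dosed for 24 h, and decorin was then measured by ELISA. Parallel cultures were stained with sulforhodamine B for total protein as a cytotoxicity check. Gain of signal was fitted relative to DMSO.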

Row | SMILES | AC50 | outcome
23 | CCCCCCCCCCC1CO1 (stereo unspecified) | 24.7 µM (active) | 
24 | Cc1cccnc1 |  | inactive
25 | CC(C)CC(=O)CC(C)CC(C)C (stereo unspecified) |  | inactive
26 | CN(C)CCC(c1ccc(Cl)cc1)c1ccccn1 (stereo unspecified) |  | inactive

Read-out: not listed separately
Experiment: BSK_MyoF_SRB: Viability Assessment in the BioMAP Diversity Plus: MyoF Assay (AID 2284267);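 also: total protein by SRB absorbance in parallel cultures as cytotoxicity measure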
Details: primary human lung fibroblasts
Outline: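 Read-out is SRB absorbance at 560 nm, reflecting total protein in parallel lung fibroblast cultures harvested 24 h after compound addition. Cells were TCA-fixed (10%) and stained with 0.1% SRB; activity is referenced to DMSO.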

Row | SMILES | AC50 | outcome
27 | CCCCCCCCCCC1CO1 (stereo unspecified) | 35.2 µM (active) | 
28 | Cc1cccnc1 |  | inactive
29 | CC(C)CC(=O)CC(C)CC(C)C (stereo unspecified) |  | inactive
30 | CN(C)CCC(c1ccc(Cl)cc1)c1ccccn1 (stereo unspecified) |  | inactive

Read-out: Matrix Metallopeptidase 1 (MMP1), MMP1 (gene 4312)
Experiment: BSK_MyoF_MMP1: BioMAP Diversity Plus: MyoF Assay for Matrix Metallopeptidase 1 (MMP1) Biomarker Activity (AID 2284268)
Details: primary human lung fibroblasts
Outline: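 Human lung fibroblast primary cells; MMP1 measured by ELISA 24 h after dosing, fitted in the positive direction relative to DMSO. Parallel SRB staining (0.1%, after 10% TCA fixation, 560 nm) assesses overt cytotoxicity.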

Row | SMILES | AC50 | outcome
31 | CCCCCCCCCCC1CO1 (stereo unspecified) | 3.97 µM (active) | 
32 | Cc1cccnc1 |  | inactive
33 | CC(C)CC(=O)CC(C)CC(C)C (stereo unspecified) |  | inactive
34 | CN(C)CCC(c1ccc(Cl)cc1)c1ccccn1 (stereo unspecified) |  | inactive

Read-out: TIMP metallopeptidase inhibitor 1 (TIMP1), TIMP1 (gene 7076)
Experiment: BSK_MyoF_TIMP1: BioMAP Diversity Plus: MyoF Assay for TIMP metallopeptidase inhibitor 1 (TIMP1) Biomarker Activity (AID 2284269)
Details: primary human lung fibroblasts
Outline: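 Fibroblasts from human lung are dosed with chemical, cultured 24 h, and assayed for TIMP-1 by ELISA. Increases over the DMSO baseline are scored, with SRB total-protein staining run in parallel for cytotoxicity.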

Row | SMILES | AC50 | outcome
35 | CCCCCCCCCCC1CO1 (stereo unspecified) | 32.3 µM (active) | 
36 | Cc1cccnc1 |  | inactive
37 | CC(C)CC(=O)CC(C)CC(C)C (stereo unspecified) |  | inactive
38 | CN(C)CCC(c1ccc(Cl)cc1)c1ccccn1 (stereo unspecified) |  | inactive

Test system: not listed separately
Experiment: CCTE_Padilla_ZF_Score.General: CCTE's 144 Hour Post-fertilization zebrafish Assay Score for General Malformation, Padilla Lab (AID 2284411)
Details: not given
Outline: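 Wild-type zebrafish embryos were plated singly at 6-8 hpf in 10% Hanks' and exposed in sealed wells at 26C until rinsed on 5 dpf. At 6 dpf two blinded assessors scored mortality, hatching and malformations by stereomicroscopy; gain-of-signal versus DMSO.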

Row | SMILES | outcome
39 | Cc1cccnc1 | inactive
40 | CC(C)CC(=O)CC(C)CC(C)C (stereo unspecified) | inactive
41 | CN(C)CCC(c1ccc(Cl)cc1)c1ccccn1 (stereo unspecified) | inactive
